Measured values reported in PubChem BioAssay AID488969 (Vanderbilt High Throughput Screening Facility, 2010).
In all, about 110,000 compounds were measured (“z-score”: median about -0.1, highest 2% from about 2 on). Many of the other results were omitted from the sample, so the highest values are more common in it than they were. Activity calls are given as the source filed them.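 Rule for the calls: active = z-score in the third read window above 3 or below -3; inactive = the rest.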

Target: Metabotropic glutamate receptor 8 (Rattus norvegicus) (UniProt P70579)
Assay: mGluR8 Gi/Go-coupled signaling modulation – cell-based, rat, thallium flux, HTS, primary screen (AID 488969)
Details: HEK293 rat mGluR8, GIRK (G protein-gated inwardly rectifying potassium channel) thallium flux, FluoZin2; at 10 µM; stronger effect = higher value; submaximal glutamate (EC20) added with thallium

Chain of Metabotropic glutamate receptor 8 (Rattus norvegicus) (P70579 whole entry, looked up): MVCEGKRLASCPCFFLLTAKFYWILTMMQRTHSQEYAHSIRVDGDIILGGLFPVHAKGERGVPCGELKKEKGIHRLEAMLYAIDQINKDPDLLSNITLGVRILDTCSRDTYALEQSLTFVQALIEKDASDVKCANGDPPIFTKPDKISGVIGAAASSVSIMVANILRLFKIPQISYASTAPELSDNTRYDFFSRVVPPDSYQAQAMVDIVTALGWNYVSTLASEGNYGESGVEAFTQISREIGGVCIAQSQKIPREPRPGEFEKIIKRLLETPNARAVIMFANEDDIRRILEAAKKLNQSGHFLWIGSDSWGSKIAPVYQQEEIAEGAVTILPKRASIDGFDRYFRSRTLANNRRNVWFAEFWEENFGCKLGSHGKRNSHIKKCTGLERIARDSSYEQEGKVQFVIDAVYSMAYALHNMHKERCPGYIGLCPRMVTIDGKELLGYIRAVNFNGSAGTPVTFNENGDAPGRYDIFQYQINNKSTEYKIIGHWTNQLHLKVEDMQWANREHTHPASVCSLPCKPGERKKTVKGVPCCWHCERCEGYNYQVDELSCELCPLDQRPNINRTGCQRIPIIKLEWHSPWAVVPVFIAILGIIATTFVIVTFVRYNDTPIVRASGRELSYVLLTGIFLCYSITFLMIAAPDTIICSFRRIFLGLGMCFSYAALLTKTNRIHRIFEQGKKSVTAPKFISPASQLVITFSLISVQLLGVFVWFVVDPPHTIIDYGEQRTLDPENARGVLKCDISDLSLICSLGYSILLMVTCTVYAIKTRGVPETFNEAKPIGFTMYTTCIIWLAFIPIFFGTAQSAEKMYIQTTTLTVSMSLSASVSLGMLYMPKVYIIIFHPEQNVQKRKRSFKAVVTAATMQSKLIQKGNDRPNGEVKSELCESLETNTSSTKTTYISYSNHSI

SMILES | z-score
O=C(CNC(=S)NC(=O)c1ccc(F)cc1)c1ccccc1 | -0.0791
S=c1nc(C2CC2)[nH]c2ccccc12 | 9.36 (active)
CCCCNC(=O)c1ccc(N2CCC3(CC2)OCCO3)c([N+](=O)[O-])c1 | -0.757
Cc1ccccc1CSCC(=O)c1c(N)n(C)c(=O)n(C)c1=O | -0.253
COc1ccc(C(=O)CSc2ccc(-c3ccco3)nn2)cc1 | 0.654
Cc1noc(C)c1S(=O)(=O)N1CCCC(C(=O)N2CCC(C)CC2)C1 (stereo unspecified) | 1.01
O=C(COCC(=O)N/N=C/c1ccccc1F)N/N=C/c1ccccc1F | -0.201
COc1ccc(NC(=O)CN2C(=O)C(C)Oc3ccccc32)cc1 (stereo unspecified) | -0.12
COc1ccc(NC(=O)N2CCc3ccccc32)cc1 | 0.323
Cc1ccc(NC(=O)CN(C)S(=O)(=O)c2cnc[nH]2)cc1C | 2.45
O=C1c2ccccc2C(Nc2ccc3c(c2)OCCO3)N1c1ccccn1 (stereo unspecified) | 0.814
CCCc1cc(=O)[nH]c(SCCOC(=O)c2ccccc2)n1 | -0.349
O=C(NCc1ccco1)c1sc(=S)n2c1[nH]c(=O)c1ccccc12 | 2.75
CCOC(=O)c1sc(NC(=O)CN(CC)CC)c(C(=O)OCC)c1C | -0.132
Oc1[nH]c2ccccc2c1/C=N/c1nccs1 | 2.09
Cc1c(NC(=O)C(C)c2ccc(CC(C)C)cc2)c(=O)n(-c2ccccc2)n1C (stereo unspecified) | -0.175

SMILES | z-score
Cc1c(Cl)cnc(NC(=O)COC(=O)CCC(=O)c2cccs2)c1Cl | -0.28
CC(C)(C)NC(=O)c1cc(Cl)ccc1[N+](=O)[O-] | -0.172
CCn1c(SCC(=O)Nc2cccc(C(C)=O)c2)nnc1C(C)C | 2.28
CCCC(=O)N=C1SC2CS(=O)(=O)CC2N1c1ccc(-c2nc3ccc(C)cc3s2)cc1 (stereo unspecified) | -0.238
O=C(O)C1C2C=CC(C2)C1C(=O)NCCc1ccncc1 (stereo unspecified) | 0.718
CCC(=O)NC(=S)Nc1ccc(NC(=O)COc2ccc(Cl)cc2Cl)cc1 | -0.124
Cc1ccc(NC(=O)CN2CCC(C(=O)c3ccc4c(c3)OCCO4)CC2)cc1 | -0.152
O=C(NCCc1ccc(Cl)cc1)C1CCCN(S(=O)(=O)c2cnc[nH]2)C1 (stereo unspecified) | 0.0211
Cc1ccnc(NC(=O)CCC(=O)N(CC(=O)NC2CCCCC2)c2cccc(C)c2C)c1 | -0.622
CC(=O)CC1(O)C(=O)N(Cc2ccccc2)c2ccccc21 (stereo unspecified) | 0.034
Cc1ccc(C)c(NC(=O)CSc2nnc(CCNC(=O)OC(C)(C)C)o2)c1 | 0.761
O=C(Nc1ccccc1)C(c1ccccc1)C1CCCC1 (stereo unspecified) | -0.474
CCc1c(C)nc2ncnn2c1Nc1ccc(C(C)=O)cc1 | 0.0606
Cc1ccc(C2CC2c2n[nH]c(=S)n2-c2cccc(Cl)c2)cc1 (stereo unspecified) | 0.358
S=C(Nc1ccc(Oc2ccccc2)cc1)NC1CCCCCC1 | 0.425
